Assay results reported in the supplement of paper PMC7411054.
Structures can show the parent of a compound that is named as a salt.

Key:
Experiment in all cases: phenotypically active (imaging signature differs from DMSO and reproducible) at any of 0.3-9 uM (binary (1 = active, 0 = inactive)); higher = active
Settings in all cases: treatment time: 24 h
A549-ACTB-RAB5A = test system: A549-ACTB-RAB5A
Procedure, shortened: (§1)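 Live-cell features were measured per well and normalised to solvent control wells after fifteen gene-edited A549, HepG2 and WPMY1 reporter lines had been treated for 24 h at 0.3, 1, 3 or 9 µM in four wells each. A condition was deviating when ≥3 of 4 wells sat beyond the 95th percentile of control Euclidean distances. It was reproducible when the median replicate Pearson correlation exceeded the 95th percentile of non-replicates. Phenotypic activity demanded both.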

A549-CANX-COX4 = test system: A549-CANX-COX4
Procedure, shortened: as §1

A549-GM130-SQSTM1 = test system: A549-GM130-SQSTM1
Procedure, shortened: as §1

A549-TP53BP1-CLTA = test system: A549-TP53BP1-CLTA
Procedure, shortened: as §1

A549-TUBA1B-RELA = test system: A549-TUBA1B-RELA
Procedure, shortened: as §1

HepG2-ACTB-RAB5A = test system: HepG2-ACTB-RAB5A
Procedure, shortened: as §1

HepG2-CANX-COX4 = test system: HepG2-CANX-COX4
Procedure, shortened: as §1

HepG2-GM130-SQSTM1 = test system: HepG2-GM130-SQSTM1
Procedure, shortened: as §1

HepG2-TP53BP1-CLTA = test system: HepG2-TP53BP1-CLTA
Procedure, shortened: as §1

HepG2-TUBA1B-RELA = test system: HepG2-TUBA1B-RELA
Procedure, shortened: as §1

WPMY1-ACTB-RAB5A = test system: WPMY1-ACTB-RAB5A
Procedure, shortened: as §1

WPMY1-CANX-COX4 = test system: WPMY1-CANX-COX4
Procedure, shortened: as §1

WPMY1-GM130-SQSTM1 = test system: WPMY1-GM130-SQSTM1
Procedure, shortened: as §1

WPMY1-TP53BP1-CLTA = test system: WPMY1-TP53BP1-CLTA
Procedure, shortened: as §1

WPMY1-TUBA1B-RELA = test system: WPMY1-TUBA1B-RELA
Procedure, shortened: as §1

Measured: phenotypically active

C[C@@H](N)[C@@H](O)c1ccccc1 [phenylpropanolamine]
inactive: A549-ACTB-RAB5A 0 | A549-CANX-COX4 0 | A549-GM130-SQSTM1 0 | A549-TP53BP1-CLTA 0 | A549-TUBA1B-RELA 0 | HepG2-ACTB-RAB5A 0 | HepG2-CANX-COX4 0 | HepG2-GM130-SQSTM1 0 | HepG2-TP53BP1-CLTA 0 | HepG2-TUBA1B-RELA 0 | WPMY1-ACTB-RAB5A 0 | WPMY1-CANX-COX4 0 | WPMY1-GM130-SQSTM1 0 | WPMY1-TP53BP1-CLTA 0 | WPMY1-TUBA1B-RELA 0

O=C1CCC[C@@H]2[C@H]3CCCN4CCC[C@@H](CN12)[C@@H]34 [Matrine]
inactive: A549-ACTB-RAB5A 0 | A549-CANX-COX4 0 | A549-GM130-SQSTM1 0 | A549-TP53BP1-CLTA 0 | A549-TUBA1B-RELA 0 | HepG2-ACTB-RAB5A 0 | HepG2-CANX-COX4 0 | HepG2-GM130-SQSTM1 0 | HepG2-TP53BP1-CLTA 0 | HepG2-TUBA1B-RELA 0 | WPMY1-ACTB-RAB5A 0 | WPMY1-CANX-COX4 0 | WPMY1-GM130-SQSTM1 0 | WPMY1-TP53BP1-CLTA 0 | WPMY1-TUBA1B-RELA 0

Clc1ccc2c(c1)C(c1ccccc1)=NCc1nncn1-2 [estazolam]
inactive: A549-ACTB-RAB5A 0 | A549-CANX-COX4 0 | A549-GM130-SQSTM1 0 | A549-TP53BP1-CLTA 0 | A549-TUBA1B-RELA 0 | HepG2-ACTB-RAB5A 0 | HepG2-CANX-COX4 0 | HepG2-GM130-SQSTM1 0 | HepG2-TP53BP1-CLTA 0 | HepG2-TUBA1B-RELA 0 | WPMY1-ACTB-RAB5A 0 | WPMY1-CANX-COX4 0 | WPMY1-GM130-SQSTM1 0 | WPMY1-TP53BP1-CLTA 0 | WPMY1-TUBA1B-RELA 0

Nc1ccncc1 [dalfampridine]
inactive: A549-ACTB-RAB5A 0 | A549-CANX-COX4 0 | A549-GM130-SQSTM1 0 | A549-TP53BP1-CLTA 0 | A549-TUBA1B-RELA 0 | HepG2-ACTB-RAB5A 0 | HepG2-CANX-COX4 0 | HepG2-GM130-SQSTM1 0 | HepG2-TP53BP1-CLTA 0 | HepG2-TUBA1B-RELA 0 | WPMY1-ACTB-RAB5A 0 | WPMY1-CANX-COX4 0 | WPMY1-GM130-SQSTM1 0 | WPMY1-TP53BP1-CLTA 0 | WPMY1-TUBA1B-RELA 0

C[C@]12COC(=O)C[C@@H]1CC[C@@H]1[C@@H]2CC[C@@]2(C)[C@H]1CC[C@]2(C)O [oxandrolone]
inactive: A549-ACTB-RAB5A 0 | A549-CANX-COX4 0 | A549-GM130-SQSTM1 0 | A549-TP53BP1-CLTA 0 | A549-TUBA1B-RELA 0 | HepG2-ACTB-RAB5A 0 | HepG2-CANX-COX4 0 | HepG2-GM130-SQSTM1 0 | HepG2-TP53BP1-CLTA 0 | HepG2-TUBA1B-RELA 0 | WPMY1-ACTB-RAB5A 0 | WPMY1-CANX-COX4 0 | WPMY1-GM130-SQSTM1 0 | WPMY1-TP53BP1-CLTA 0 | WPMY1-TUBA1B-RELA 0

CN(C)NC(=O)CCC(=O)O [Daminozide]
inactive: A549-ACTB-RAB5A 0 | A549-CANX-COX4 0 | A549-GM130-SQSTM1 0 | A549-TP53BP1-CLTA 0 | A549-TUBA1B-RELA 0 | HepG2-ACTB-RAB5A 0 | HepG2-CANX-COX4 0 | HepG2-GM130-SQSTM1 0 | HepG2-TP53BP1-CLTA 0 | HepG2-TUBA1B-RELA 0 | WPMY1-ACTB-RAB5A 0 | WPMY1-CANX-COX4 0 | WPMY1-GM130-SQSTM1 0 | WPMY1-TP53BP1-CLTA 0 | WPMY1-TUBA1B-RELA 0

CO[C@H]1C=C2CCN(C)[C@H]2[C@@H]2c3cc4c(cc3[C@@H](O)O[C@@H]21)OCO4 [Unsevine]
inactive: A549-ACTB-RAB5A 0 | A549-CANX-COX4 0 | A549-GM130-SQSTM1 0 | A549-TP53BP1-CLTA 0 | A549-TUBA1B-RELA 0 | HepG2-ACTB-RAB5A 0 | HepG2-CANX-COX4 0 | HepG2-GM130-SQSTM1 0 | HepG2-TP53BP1-CLTA 0 | HepG2-TUBA1B-RELA 0 | WPMY1-ACTB-RAB5A 0 | WPMY1-CANX-COX4 0 | WPMY1-GM130-SQSTM1 0 | WPMY1-TP53BP1-CLTA 0 | WPMY1-TUBA1B-RELA 0

COc1ccc(OC)c(C(O)C(C)N)c1 (stereo not given) [methoxamine]
inactive: A549-ACTB-RAB5A 0 | A549-CANX-COX4 0 | A549-GM130-SQSTM1 0 | A549-TP53BP1-CLTA 0 | A549-TUBA1B-RELA 0 | HepG2-ACTB-RAB5A 0 | HepG2-CANX-COX4 0 | HepG2-GM130-SQSTM1 0 | HepG2-TP53BP1-CLTA 0 | HepG2-TUBA1B-RELA 0 | WPMY1-ACTB-RAB5A 0 | WPMY1-CANX-COX4 0 | WPMY1-GM130-SQSTM1 0 | WPMY1-TP53BP1-CLTA 0 | WPMY1-TUBA1B-RELA 0

N[C@@H]1C[C@H]1c1ccccc1 [Tranylcypromine hydrochloride]
inactive: A549-ACTB-RAB5A 0 | A549-CANX-COX4 0 | A549-GM130-SQSTM1 0 | A549-TP53BP1-CLTA 0 | A549-TUBA1B-RELA 0 | HepG2-ACTB-RAB5A 0 | HepG2-CANX-COX4 0 | HepG2-GM130-SQSTM1 0 | HepG2-TP53BP1-CLTA 0 | HepG2-TUBA1B-RELA 0 | WPMY1-ACTB-RAB5A 0 | WPMY1-CANX-COX4 0 | WPMY1-GM130-SQSTM1 0 | WPMY1-TP53BP1-CLTA 0 | WPMY1-TUBA1B-RELA 0

CCOc1cc(C=O)ccc1O [Ethylvanilline]
inactive: A549-ACTB-RAB5A 0 | A549-CANX-COX4 0 | A549-GM130-SQSTM1 0 | A549-TP53BP1-CLTA 0 | A549-TUBA1B-RELA 0 | HepG2-ACTB-RAB5A 0 | HepG2-CANX-COX4 0 | HepG2-GM130-SQSTM1 0 | HepG2-TP53BP1-CLTA 0 | HepG2-TUBA1B-RELA 0 | WPMY1-ACTB-RAB5A 0 | WPMY1-CANX-COX4 0 | WPMY1-GM130-SQSTM1 0 | WPMY1-TP53BP1-CLTA 0 | WPMY1-TUBA1B-RELA 0

NC(=S)N/N=C/c1coc2ccccc2c1=O
inactive: A549-ACTB-RAB5A 0 | A549-CANX-COX4 0 | A549-GM130-SQSTM1 0 | A549-TP53BP1-CLTA 0 | A549-TUBA1B-RELA 0 | HepG2-ACTB-RAB5A 0 | HepG2-CANX-COX4 0 | HepG2-GM130-SQSTM1 0 | HepG2-TP53BP1-CLTA 0 | HepG2-TUBA1B-RELA 0 | WPMY1-ACTB-RAB5A 0 | WPMY1-CANX-COX4 0 | WPMY1-GM130-SQSTM1 0 | WPMY1-TP53BP1-CLTA 0 | WPMY1-TUBA1B-RELA 0
